Compound activity deposited in PubChem by National Center for Advancing Translational Sciences (NCATS).
Only some compounds are listed: those with a hit (about 10% of all), similar ones and a draw of the others.
CtBP-E1A inh: qHTS Assay for Inhibitors of the CtBP/E1A Interaction | CtBP / adenovirus E1A interaction (AlphaScreen) | AlphaScreen GST-E1A/His-CtBP binding, 1536-well; hits give low values | activity change, % (test concentration not listed) | 340,000 compounds, 0.49% hits; in the data active means activity change below about -65%; inconclusive means mostly about -30% to -63%; further: on the % scale 0 is the no-effect control and ±100 the full control effect
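Steps: dispense buffer (Tris pH 8.0, NaCl 300 mM, TCEP 1 mM, BSA, Tween 20); add 5X protein mix (GST-E1A, His-CtBP, 125 nM each); pin 23 nL compound; 2 h at 37 °C, dark; add 5X beads (50 ug/mL); 1 h; read.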
Six1-Eya2 inh: qHTS Assay for Inhibitors of the Six1/Eya2 Interaction. Homeobox protein SIX1 (Homo sapiens) + Protein phosphatase EYA2 (Homo sapiens), …. AlphaScreen GST-Six1/His-Eya2 binding, biochemical; hits give low values. activity change, % (no concentration beside the values). 360,000 compounds, 0.56% hits. AID 651725, 2012; in the data active means activity change below about -65%; inconclusive means mostly about -30% to -63%; further: on the % scale 0 is the no-effect control and ±100 the full control effect
Target sequence (O00167 whole entry, looked up): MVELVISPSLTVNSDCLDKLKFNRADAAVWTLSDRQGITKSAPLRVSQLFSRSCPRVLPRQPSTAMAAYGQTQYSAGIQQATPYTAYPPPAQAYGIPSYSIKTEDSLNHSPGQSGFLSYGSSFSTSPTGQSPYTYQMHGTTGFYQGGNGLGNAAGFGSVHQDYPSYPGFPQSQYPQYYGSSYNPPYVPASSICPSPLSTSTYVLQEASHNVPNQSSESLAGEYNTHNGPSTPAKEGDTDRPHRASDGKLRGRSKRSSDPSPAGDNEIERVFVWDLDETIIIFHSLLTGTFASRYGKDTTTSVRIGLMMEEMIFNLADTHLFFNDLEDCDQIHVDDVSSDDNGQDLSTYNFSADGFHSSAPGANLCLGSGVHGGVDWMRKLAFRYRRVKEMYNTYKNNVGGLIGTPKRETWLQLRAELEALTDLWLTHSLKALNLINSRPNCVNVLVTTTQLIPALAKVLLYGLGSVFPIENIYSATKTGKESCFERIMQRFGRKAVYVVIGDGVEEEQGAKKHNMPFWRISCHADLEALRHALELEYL
Target sequence (Q15475 whole entry, looked up): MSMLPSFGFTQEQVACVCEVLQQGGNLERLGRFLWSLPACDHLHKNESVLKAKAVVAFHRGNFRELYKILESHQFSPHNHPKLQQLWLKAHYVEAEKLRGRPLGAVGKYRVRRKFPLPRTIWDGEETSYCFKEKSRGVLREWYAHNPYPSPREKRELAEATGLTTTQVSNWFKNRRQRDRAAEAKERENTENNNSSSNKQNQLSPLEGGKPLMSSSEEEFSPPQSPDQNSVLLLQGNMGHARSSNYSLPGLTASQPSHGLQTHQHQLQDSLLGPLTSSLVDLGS
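Six1/Eya2 binding was read as AlphaScreen signal after compounds were pinned into GST-Six1 plus His-tagged Eya2 (5X stock 250/500 nM) in pH 8.0 Tris/NaCl/TCEP buffer, beads added, then incubated 1 h, 37 C, dark.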
G9a inh: qHTS Assay for Inhibitors of Histone Lysine Methyltransferase G9a | Histone-lysine N-methyltransferase EHMT2 (Homo sapiens), Q96KQ7 | G9a H3K9 monomethylation, AlphaScreen, 2 h | Potency, µM (doses to about 102 µM), inactives show at the top dose activity, negative = inhibition, actives largely listed as inhibitors | 350,000 compounds, 8.8% hits | AID 504332, 2011; further: potency means the concentration at half of the fitted maximal effect; on the % scale 0 is the no-effect control and ±100 the full control effect; nearly all actives have a fitted effect of over 75% in size
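Using a bead-based AlphaScreen, monomethylated H3K9 product from 2 h room-temperature reactions (G9a 20 nM, peptide 500 nM, SAM 20 uM) was detected with 0.5 ug/mL rabbit anti-H3K9me1 antibody.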
JMJD2A Tudor inh: qHTS Assay for Inhibitors of JMJD2A-Tudor Domain; AID 504339, 2011; AlphaScreen JMJD2A-Tudor / H3K4me3 peptide binding; Potency, µM (top dose mostly 114 µM), inactives show at the highest dose activity change, negative = inhibition, hits mostly inhibitors; 390,000 compounds, 4.4% hits; Lysine-specific demethylase 4A (Homo sapiens), O75164; further: potency means the concentration at half of the fitted maximal effect; on the % scale 0 is the no-effect control and ±100 the full control effect; nearly all actives have a fitted effect of over 50% in size
HP1b binding inh: HTS for Inhibitors of HP1-beta Chromodomain Interactions with Methylated Histone Tails | AlphaScreen HP1-beta / biotin-H3K9me3 peptide binding | Potency, µM (highest dose often 114 µM), inactives show top-dose activity change, negative = inhibition, hits mostly inhibitors | 390,000 compounds, 0.56% hits | AID 540317, 2011; further: potency means the concentration at half of the fitted maximal effect; nearly all actives have a fitted effect of over 70% in size
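Compound inhibition of the preformed complex between 50 nM HP1-beta and 50 nM biotinylated H3K9me3 peptide was read by AlphaScreen. Buffer was PBS pH 7.4 with 0.01% Tween-20. Incubations ran 30 min at room temperature, with 10 ug/mL donor/acceptor beads.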
BAZ2B block: qHTS Assay for Inhibitors of BAZ2B | Bromodomain adjacent to zinc finger domain protein 2B (Homo sapiens), Q9UIF8 | AlphaScreen BAZ2B-H3K14Ac peptide displacement | Potency, µM (doses to about 114 µM), for the others: top-dose activity change, negative = inhibition, most hits filed as inhibitors | 360,000 compounds, 4.4% hits; further: potency means the concentration at half of the fitted maximal effect; on the % scale 0 is the no-effect control and ±100 the full control effect; nearly all actives have a fitted effect of over 60% in size
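Compounds, titrated to a top concentration of 110 uM, were incubated 30 min at room temperature with preformed BAZ2B/acetyl-K14 H3 peptide complex (50 nM each). Proximity signal was measured by AlphaScreen after 20 min with beads.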
An asterisk follows results filed as active; [ ] = another dose, or the depositor's remark. Unless noted, the call rests on the fitted dose curve; in most records, active means well fitted inhibition curve with a large enough effect; inconclusive means small, poorly fitted or top-dose-only effect; inactive means no such curve, though single readings can be large or run the other way.

Screening Cc1ccc(C2C=C(c3ccccc3)Nc3nc(NS(=O)(=O)c4ccccc4)nn32)cc1 (stereo unspecified) returned G9a inh 14µM*, JMJD2A Tudor inh -8%, HP1b binding inh 48% and BAZ2B block 2%.
For CCc1nn(CC(=O)NCCCN2CCN(C)CC2)c(=O)c2cc3sccc3n12 the results were CtBP-E1A inh -6, Six1-Eya2 inh 3, JMJD2A Tudor inh -12%, HP1b binding inh 45% and BAZ2B block -6%.
For O=C(COc1ccccc1)Nc1nc(-c2cccnc2)cs1 the results were CtBP-E1A inh -2, Six1-Eya2 inh -4, G9a inh inconclusive, JMJD2A Tudor inh -5%, HP1b binding inh 25% and BAZ2B block 9%.
CCSc1ncc(/C=N/Nc2ccc(Cl)cc2)n1C was read as CtBP-E1A inh -11, Six1-Eya2 inh -7, G9a inh inconclusive, JMJD2A Tudor inh 56µM*, HP1b binding inh 40µM* and BAZ2B block 35µM*.
Screening O=C(O)c1cccc(NC(=O)c2cccc(S(=O)(=O)N3CCc4ccccc4C3)c2)c1 returned CtBP-E1A inh 7, Six1-Eya2 inh -4, JMJD2A Tudor inh 9%, HP1b binding inh 27% and BAZ2B block -10%.
For COc1cc(C(c2c(C)[nH][nH]c2=O)c2c(C)[nH][nH]c2=O)cc(OC)c1OC the results were CtBP-E1A inh 2, Six1-Eya2 inh 2, G9a inh -23%, JMJD2A Tudor inh -14%, HP1b binding inh -3% and BAZ2B block -7%.
C=CCNC(=S)NNC(=O)COc1ccc2cc(Br)ccc2c1 was read as CtBP-E1A inh -19, Six1-Eya2 inh -3, G9a inh 5%, JMJD2A Tudor inh -9%, HP1b binding inh 33% and BAZ2B block -22%.
For Cn1c(SCn2nnc3ccccc3c2=O)nc2ccccc2c1=O the results were G9a inh 50µM* and BAZ2B block -7%.
CCOC(=O)c1c(N2C(=O)C=CC2=O)sc(C)c1C was read as CtBP-E1A inh -12, Six1-Eya2 inh -13, G9a inh inconclusive, JMJD2A Tudor inh 20µM*, HP1b binding inh inconclusive and BAZ2B block inconclusive.
For NC(=O)C1CCN(C(=O)c2ccccc2SCC(=O)NCC2CCCCC2)CC1 the results were CtBP-E1A inh -3, Six1-Eya2 inh 0, G9a inh 11%[12.7 µM], JMJD2A Tudor inh -10%, HP1b binding inh 18% and BAZ2B block -8%.
CN1C(=O)c2c(sc3c2CCCC3)NC1c1ccccc1O (stereo unspecified) was read as G9a inh inconclusive and BAZ2B block -28%.
For Cn1nc(C(=O)Nc2ccc3c(c2)OCO3)c2ccccc2c1=O the results were CtBP-E1A inh -86*, Six1-Eya2 inh inconclusive, G9a inh 80%, JMJD2A Tudor inh -6%, HP1b binding inh 17% and BAZ2B block 1%.
Screening COc1ccc(C2CC(=O)Oc3c(C(CCN4CCOCC4)c4ccc5c(c4)OCO5)c(OC)cc(OC)c32)cc1 (stereo unspecified) returned JMJD2A Tudor inh 56µM* and HP1b binding inh -28%.
For O=C1CCCC2=C1Sc1ccccc1N2 the results were CtBP-E1A inh -8, Six1-Eya2 inh -3, JMJD2A Tudor inh -36%, HP1b binding inh -21% and BAZ2B block 45µM*.
Screening COc1ccc(NC(=O)Cn2cc(S(=O)(=O)N3CCC(C)CC3)c3ccccc3c2=O)cc1Cl returned G9a inh -20%[59 µM], JMJD2A Tudor inh -15%, HP1b binding inh 24% and BAZ2B block -17%.
COc1ccc(C2N3CC4(C)CN2CC(C)(C3)C4O)cc1 (stereo unspecified) was read as CtBP-E1A inh 1, Six1-Eya2 inh 5, G9a inh 16%, JMJD2A Tudor inh -14%, HP1b binding inh 24% and BAZ2B block -9%.
Screening CCN1CC(CN(C)Cc2nc(-c3ccco3)oc2C)CC1=O (stereo unspecified) returned CtBP-E1A inh 7, Six1-Eya2 inh 3, G9a inh 79µM*, JMJD2A Tudor inh -7%, HP1b binding inh 46% and BAZ2B block -15%.
For NCCCCCCCCCCN the results were G9a inh 67%[59 µM].
`O=C(CN1CCCCCC1)Nc1ccc(Br)cc1` gave CtBP-E1A inh 15, Six1-Eya2 inh 3, G9a inh -8%[12.7 µM], JMJD2A Tudor inh -1%, HP1b binding inh 24% and BAZ2B block 8%.
`COc1ccc(NC2=C(c3ccccc3)C(=O)c3ccccc32)cc1Cl` gave G9a inh 13%[59 µM], JMJD2A Tudor inh -27%, HP1b binding inh 33% and BAZ2B block 0%.
Screening Cc1ccccc1Nc1nc(-c2sc(NC(=O)c3ccccc3)nc2C)cs1 returned G9a inh 35µM* and BAZ2B block inconclusive.
For COC(=O)c1cnc(NNS(=O)(=O)c2ccc(Cl)cc2)nc1C(F)(F)F the results were CtBP-E1A inh 4, Six1-Eya2 inh 2, G9a inh 35µM*, JMJD2A Tudor inh -6%, HP1b binding inh -14% and BAZ2B block -5%.
C/C=C/C1=CC(=O)C[C@H](c2ccc(F)cc2)C1 was read as CtBP-E1A inh 4, Six1-Eya2 inh 4, G9a inh -13%[0.501 µM], JMJD2A Tudor inh -14%, HP1b binding inh 38% and BAZ2B block -6%.
Screening CCN1C(=NCc2ccc(OC)cc2)N[C@@H](c2ccccc2)[C@H](C(=O)OC)[C@H]1C returned CtBP-E1A inh 6, Six1-Eya2 inh 7, JMJD2A Tudor inh inconclusive, HP1b binding inh 20% and BAZ2B block 17%.
`O=C(CN1CCCC1)Nc1ccc(Br)cc1` gave Six1-Eya2 inh 6, G9a inh 4.5µM*, JMJD2A Tudor inh 13µM*, HP1b binding inh inconclusive and BAZ2B block 50µM*.
Screening COc1cc(OC)cc(C(=O)N[C@H](C(=O)Nc2nc3ccc(S(C)(=O)=O)cc3s2)C(C)C)c1 returned CtBP-E1A inh 5, Six1-Eya2 inh 1, G9a inh 40µM*, JMJD2A Tudor inh -8%, HP1b binding inh 58% and BAZ2B block -13%.
